# Shown are actives, neighbours in structure and some others; about 2.8% of the full set was active somewhere.
# ERb coact inh: inhibitors of ERβ-SRC1 coactivator interaction, primary screen, biochemical, TR-FRET, ERβ LBD, SRC-1 peptide; Estrogen receptor beta (Homo sapiens), Q92731; TR-FRET ER-beta LBD / SRC1-Cy5 peptide binding; receptor agonist-loaded with 1 µM estradiol; inhibition, % at 25.6 µM; 86,000 compounds, 1.3% hits;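 active = compounds whose percent inhibition of the receptor-coactivator binding signal exceeds about 50% in the single-dose screen, limit read from the data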;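 note: 0% = receptor plus peptide wells without compound and 100% = peptide-only wells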
# ERa SRC1 pot: enhancers of ERα–SRC-1 coactivator binding, primary screen, biochemical, TR-FRET, ERα LBD, low estradiol | 86,000 compounds, 1.3% hits | coactivator binding (% of control), % at 25.6 µM | Estrogen receptor (Homo sapiens), P03372 | TR-FRET ERalpha-LBD/SRC-Cy5 coactivator binding, 2 h; 100 = basal binding, no effect; in the data active = activity above about 200%;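 note: binding measured in presence of low estradiol as agonist stimulus; 0% = peptide alone without receptor and 100% = receptor with peptide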
# Target sequence (P03372 whole entry, looked up, the tested form may be a part): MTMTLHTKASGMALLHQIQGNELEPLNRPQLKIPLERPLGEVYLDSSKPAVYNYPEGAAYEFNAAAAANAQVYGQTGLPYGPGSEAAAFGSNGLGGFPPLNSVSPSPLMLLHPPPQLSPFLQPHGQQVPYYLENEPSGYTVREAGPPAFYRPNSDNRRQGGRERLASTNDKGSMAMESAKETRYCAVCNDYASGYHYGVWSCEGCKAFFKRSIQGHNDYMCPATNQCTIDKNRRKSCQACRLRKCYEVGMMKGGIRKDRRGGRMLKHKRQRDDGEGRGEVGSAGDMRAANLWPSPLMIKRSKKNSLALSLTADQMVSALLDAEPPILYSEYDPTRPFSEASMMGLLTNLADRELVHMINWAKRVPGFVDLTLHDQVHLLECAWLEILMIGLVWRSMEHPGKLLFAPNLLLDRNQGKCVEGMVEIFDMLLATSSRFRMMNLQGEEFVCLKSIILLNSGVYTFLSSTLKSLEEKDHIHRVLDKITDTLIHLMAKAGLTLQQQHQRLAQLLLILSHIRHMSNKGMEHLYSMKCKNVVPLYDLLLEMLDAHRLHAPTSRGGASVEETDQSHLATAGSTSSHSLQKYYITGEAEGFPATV
# MRP resist rev: reversal of MRP1-mediated doxorubicin resistance, primary screen, H69AR cells, doxorubicin co-treatment | differential viability (reversal), % at 10 µM | H69AR cells + 2 uM doxorubicin, CellTiter-Glo, 72 h | 85,000 compounds, 0.04% hits | AID 602, 2007;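 active = viability drop by adding the cancer drug above about 55%, with treated viability meeting a 40% cutoff, limit read from the data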;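 note: viability without doxorubicin minus viability with 2 µM doxorubicin for each compound; larger differential means the compound sensitizes cells more to doxorubicin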
# MRP1 act: H69AR viability gain despite doxorubicin, primary screen, MRP-1 activator project, H69AR cells, CellTiter-Glo. 140,000 compounds, 0.61% hits. viability increase, % at 10 µM. viability rescue. AID 799, 2007;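 active = viability gain under doxorubicin at or above a set limit, the compound median plus 3 SD, cut at about 4.7% in these data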;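 note: MRP-1 overexpressing cells given doxorubicin 25 µM after compound pretreatment; 18-22 h compound pretreatment then 72 h with doxorubicin before readout; 0% = doxorubicin-only wells and 100% = vehicle-treated cells without doxorubicin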
# ERa SRC1 inh: ERα–SRC-1 coactivator interaction inhibitors, primary screen, biochemical, TR-FRET, ERα LBD, estradiol-bound; Estrogen receptor (Homo sapiens), P03372; TR-FRET ER-alpha LBD / SRC-1 peptide; inhibition, % at 25.6 µM; 86,000 compounds, 1.7% hits; AID 629, 2007; in the data active = inhibition above about 50%;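 note: 0% = receptor plus peptide control and 100% = peptide only without receptor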
# Smad3 FoxH1 inh: Smad3/FoxH1 peptide binding inhibitors, primary screen, biochemical, TR-FRET; 88,000 compounds, 0.29% hits; AID 630, 2007; inhibition, % at 25 µM; TR-FRET Smad3/Dy647-FoxH1 peptide binding, europium anti-His; Mothers against decapentaplegic homolog 3 (Homo sapiens), P84022;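 active = compounds that reduce the energy-transfer binding signal between the protein and its labelled peptide by more than half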;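 note: 0% = Smad3 plus labelled peptide maximal FRET and 100% = peptide-only background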
# * marks the source's active call; other numbers are inactive results; · = not tested or not shown; [ ] = dose if it differs, or a comment.
SMILES,ERb coact inh,ERa SRC1 pot,MRP resist rev,MRP1 act,ERa SRC1 inh,Smad3 FoxH1 inh
CC(NC(=O)CSc1nnc(-c2cc3cc(Cl)ccc3o2)n1C)c1ccccc1 (stereo not given),2,99,8,1,8,-1
C[C@@H](CCC(=O)O)C(=O)O,·,·,·,·,·,8
Cn1c(-c2ccc3nc(N)sc3c2)nc2cc(N)ccc21,54*[fluorescence artefact?],27,3,-4,64*[fluorescence artefact?],6
CC1=C(C(=O)OCCc2ccccc2)C(c2ccsc2)NC(=O)N1C (stereo not given),·,·,·,-3,·,·
CCOC(=O)c1sc(=NC(=O)c2cc(OC)c(OC)c(OC)c2)n(C)c1C,21,208*,0,-6,17,10
Cc1sc(-c2ccncc2)nc1OC(=O)c1ccc(Cl)cc1,10,113,6,0,8,-5
Cc1cc(NC(=O)c2noc3c2CCCC3)no1,-1,114,13,0,-9,-5
COc1ccc(CC(NC(C)=O)C(=O)NC2CCN(C(=O)NCc3ccccc3)CC2)cc1OC (stereo not given),87*[fluorescence artefact?],117,-5,-1,-5,2
CNc1ccc(Br)cc(C(=O)/C=C/c2cccc(OC)c2)c1=O,-4,66,-3,-7,66*[fluorescence artefact?],2
Clc1ccc2oc(-c3cccnc3NCc3ccccc3)nc2c1,·,·,·,2,·,·
CCc1ccc2nc(SCC(=O)N3CC(=O)Nc4ccccc43)c(C#N)cc2c1,-13,360*,-17,-4,5,22
N/C(Cc1ccc([N+](=O)[O-])cc1)=N\OC(=O)c1ccc2ccccc2c1,20,119,-24,-2,50*,2
O=C(O)/C(Cc1ccc([N+](=O)[O-])cc1)=N\O,·,·,·,·,·,1
Cc1cccc(N2CCN(C(=O)C3CCN(S(=O)(=O)c4cccnc4)CC3)CC2)c1C,2,90,3,-1,4,-8
CCCOc1ccc2c3c(c(=O)oc2c1OCCC)CCCC3,10,76,-8,0,-2,4
CCOC(=O)CN1CC23C=CC(O2)C(C(=O)Nc2cc(OC)ccc2OC)C3C1=O (stereo not given),69*,41,3,-1,72*[fluorescence artefact?],36
CCOC(=O)C1C(c2ccc3c(c2)OCO3)NC(=O)NC1(O)C(F)(F)F (stereo not given),-11,96,5,0,-8,3
CS(=O)(=O)N(CCc1ccccc1)CC(=O)Nc1ccc2c(c1)OCO2,46,47,7,-4,62*[fluorescence artefact?],6
CCN(CC)c1cccc(OC2=NS(=O)(=O)c3ccccc32)c1,25,18,-16,-1,83*[fluorescence artefact?],-5
CCN(CC)S(=O)(=O)c1cc(C(=O)n2cccn2)c(Cl)cc1Cl,-5,107,-1,-3,3,2
Cc1ccc2cc3cc(C(=O)NCCCN4CCCCCC4)oc3nc2c1,26,105,33,-6,58*[fluorescence artefact?],0
Cc1cccc(-c2cc3nc(C)cc(N4CC(C)CC(C)C4)n3n2)c1 (stereo not given),-18,88,8,5.1*,-21,10
C=CCn1c(SCc2nc(N)nc(N3CCCCC3)n2)nnc1-c1ccco1,9,101,1,-2,3,1
NCC[C@H](N)C(=O)O,·,·,·,·,·,-13
COc1ccc(-c2nc(Cn3c(SCc4cccc(F)c4)nc4ccncc43)c(C)o2)cc1OC,36,237*,12,-2,9,8
O=C1C(=O)c2ccc(-c3ccccc3)cc2-c2ccccc21,-2,90,1,-5,24,66*[fluorescence artefact?]
CCN1CCN(c2ccc(NC(=O)c3cccc4ncccc34)cc2)CC1,63*[fluorescence artefact?],25,-7,-1,50*[fluorescence artefact?],6
Cc1ccc(-c2nnc3ccc(SCC(=O)N4CCc5ccccc54)nn23)cc1,16,238*[fluorescence artefact?],-10,-4,4,-80
CC(=O)c1oc2ccccc2c1NC(=O)COC(=O)c1ccc(-n2nc(C)cc2C)cc1,32,79,-15,·,75*[fluorescence artefact?],-1

# Assay outcomes deposited in PubChem BioAssay by several laboratories.
